# Reference: PubChem BioAssay AID1259341 (Broad Institute, 2017)
# Calls of active or inactive are those of the source.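 How the source made its calls: active means activity change under -35% in any replicate well, with more than 20 beads read in that well; inactive means the rest.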
# Molecular target: Caspase recruitment domain-containing protein 9 (Homo sapiens) + E3 ubiquitin-protein ligase TRIM62 (Homo sapiens) (UniProt Q9H257+Q9BVG3)
# Experiment: CARD9/TRIM62 protein interaction inhibitors – cell lysate, HEK293FT lysates, Luminex bead ELISA, primary screen (AID 1259341);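 further: PE anti-Flag signal of Flag-CARD9 captured by myc-TRIM62 beads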
# Conditions: PE fluorescence, stronger effect = lower value, concentration not given here
# Sequence of Caspase recruitment domain-containing protein 9 (Homo sapiens) + E3 ubiquitin-protein ligase TRIM62 (Homo sapiens) (Q9BVG3 whole entry, looked up, the tested form may be a part): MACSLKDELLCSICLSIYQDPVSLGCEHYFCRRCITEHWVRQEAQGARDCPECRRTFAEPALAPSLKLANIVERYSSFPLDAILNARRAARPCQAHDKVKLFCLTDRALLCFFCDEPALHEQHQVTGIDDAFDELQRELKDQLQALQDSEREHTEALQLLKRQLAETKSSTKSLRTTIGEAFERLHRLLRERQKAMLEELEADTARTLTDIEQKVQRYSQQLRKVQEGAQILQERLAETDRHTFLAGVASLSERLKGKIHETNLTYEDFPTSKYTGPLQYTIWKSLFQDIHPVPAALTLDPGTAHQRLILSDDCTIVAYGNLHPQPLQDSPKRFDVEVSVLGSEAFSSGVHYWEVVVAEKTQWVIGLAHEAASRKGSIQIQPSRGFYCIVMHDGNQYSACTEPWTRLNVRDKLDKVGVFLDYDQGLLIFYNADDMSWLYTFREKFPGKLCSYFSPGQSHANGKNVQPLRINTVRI
# Sequence of Caspase recruitment domain-containing protein 9 (Homo sapiens) + E3 ubiquitin-protein ligase TRIM62 (Homo sapiens) (Q9H257 whole entry, looked up, the tested form may be a part): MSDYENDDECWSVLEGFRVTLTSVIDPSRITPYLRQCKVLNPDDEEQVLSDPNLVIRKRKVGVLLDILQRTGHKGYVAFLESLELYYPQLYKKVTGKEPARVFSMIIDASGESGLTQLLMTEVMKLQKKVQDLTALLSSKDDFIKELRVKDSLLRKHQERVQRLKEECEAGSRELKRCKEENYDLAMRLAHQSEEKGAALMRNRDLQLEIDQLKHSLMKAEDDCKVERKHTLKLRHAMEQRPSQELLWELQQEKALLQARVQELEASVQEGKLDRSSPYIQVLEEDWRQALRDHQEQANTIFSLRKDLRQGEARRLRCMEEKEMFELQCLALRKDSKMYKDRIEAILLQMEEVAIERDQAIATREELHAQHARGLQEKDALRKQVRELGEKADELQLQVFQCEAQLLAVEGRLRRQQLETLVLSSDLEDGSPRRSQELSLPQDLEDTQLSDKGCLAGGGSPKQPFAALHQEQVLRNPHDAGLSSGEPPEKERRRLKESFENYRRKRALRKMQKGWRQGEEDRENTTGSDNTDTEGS
row,Structure (SMILES),"activity change, negative = inhibition"
1,COc1ccc(NC(=O)c2nc(Nc3ccccc3)c3ccccc3n2)cc1,4.26% (inactive)
2,O=C(Nc1nnc(-c2ccco2)s1)c1ccccc1,1.07% (inactive)
3,C[C@H](CO)N1C[C@H](C)[C@@H](CN(C)C(=O)C2CCCCC2)OCCCC[C@H](C)Oc2ccc(NS(=O)(=O)c3ccc(Cl)cc3)cc2C1=O,8.52% (inactive)
4,CC(C)(C)c1ccc(-c2nc(C#N)c(NCc3ccncc3)o2)cc1,6.53% (inactive)
5,Cc1nn2c(c1-c1ccccc1)NC(c1ccco1)=CC2c1ccco1 (stereo not given),21.4% (inactive)
6,COc1cccc(NC(=O)CN(C)C(=O)c2cc3c(s2)CCC3)c1,-19.8% (inactive)
7,O=C(CCN1CCOCC1)c1ccc2c(c1)OCCO2,10.8% (inactive)
8,O=C(CN1CCOC1=O)N1CCC2(CCC(=O)N(CCCn3ccnc3)C2)CC1,-6.82% (inactive)
9,O=C(Nc1nccs1)c1cc(-c2ccccn2)nc2c(Cl)cccc12,-0.831% (inactive)
10,Cc1ccc(S(=O)(=O)Nc2ccc3c(c2)C(=O)N([C@H](C)CO)C[C@H](C)[C@@H](CN(C)CC2CCCCC2)OCCCC[C@H](C)O3)cc1,4.51% (inactive)
11,CCOc1ccccc1NC(=O)N1CCCC(c2nccn2CCOC)C1 (stereo not given),-5.04% (inactive)
12,COc1ccc(Nc2nc(-c3nnc(-c4ccc(F)cc4)o3)nc3ccccc23)cc1Cl,-3.07% (inactive)
13,O=C(NC1CC1)c1cc(-c2ccco2)nc2ccccc12,-6.41% (inactive)
14,Clc1ccc2nc(CN3CCCCCC3)cn2c1,5.28% (inactive)
15,O=C(O)c1ccccc1/C=N/NC(=O)c1cc(-c2ccco2)nc2ccccc12,-9.37% (inactive)
